Reference: the supplement of paper PMC9694430

Key:
Assay in all cases: thermal shift delta Tm vs DMSO control; higher = stronger stabilization (binding)
Conditions in all cases: 12.5 µM; protein concentration 2 µM
LOC_OS02G45750-cb003 = system: LOC_OS02G45750-cb003
Procedure, shortened: (§1)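 Heating from 25°C to 95°C at 0.05°C/s, fluorescence was recorded for 19.5 μl wells of 2 μM E. coli-expressed, purified rice kinase domain in 100 mM potassium phosphate pH 7.5, 150 mM NaCl, 10% glycerol and 5 × SYPRO Orange with compound in DMSO. Boltzmann fits gave melting temperatures for this differential scanning fluorimetry assay. The shift reported is the mean of three replicates against the DMSO-only protein.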

LOC_OS02G54510-cb004 = system: LOC_OS02G54510-cb004
Procedure, shortened: as §1

LOC_OS03G04050-cb001 = system: LOC_OS03G04050-cb001
Procedure, shortened: as §1

LOC_OS03G12390-cb001 = system: LOC_OS03G12390-cb001
Procedure, shortened: as §1

LOC_OS03G27990-cb004 = system: LOC_OS03G27990-cb004
Procedure, shortened: as §1

LOC_OS03G50450-cb001 = system: LOC_OS03G50450-cb001
Procedure, shortened: as §1

LOC_OS03G50810-cb003 = system: LOC_OS03G50810-cb003
Procedure, shortened: as §1

LOC_OS04G35114-cb001 = system: LOC_OS04G35114-cb001
Procedure, shortened: as §1

LOC_OS04G38480-cb003 = system: T1, LOC_OS04G38480-cb003
T1 sequence (whole entry): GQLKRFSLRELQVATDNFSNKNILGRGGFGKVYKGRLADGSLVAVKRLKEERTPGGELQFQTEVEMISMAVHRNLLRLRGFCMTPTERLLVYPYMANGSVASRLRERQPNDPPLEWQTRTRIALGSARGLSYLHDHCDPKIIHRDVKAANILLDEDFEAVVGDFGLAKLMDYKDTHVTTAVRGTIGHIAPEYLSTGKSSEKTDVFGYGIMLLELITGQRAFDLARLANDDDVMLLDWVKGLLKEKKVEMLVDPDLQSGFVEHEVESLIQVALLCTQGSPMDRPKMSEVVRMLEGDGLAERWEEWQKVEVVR
Procedure, shortened: as §1

LOC_OS04G41100-cb001 = system: T2, LOC_OS04G41100-cb001
T2 sequence (whole entry): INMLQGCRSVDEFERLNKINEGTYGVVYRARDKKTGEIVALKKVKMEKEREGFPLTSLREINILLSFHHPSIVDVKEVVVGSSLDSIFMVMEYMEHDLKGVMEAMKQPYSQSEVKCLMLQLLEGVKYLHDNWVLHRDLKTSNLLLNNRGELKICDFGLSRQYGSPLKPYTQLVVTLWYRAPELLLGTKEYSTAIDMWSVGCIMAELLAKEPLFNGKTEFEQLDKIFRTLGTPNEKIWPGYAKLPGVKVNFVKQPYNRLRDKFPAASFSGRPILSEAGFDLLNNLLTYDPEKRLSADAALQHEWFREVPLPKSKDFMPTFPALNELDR
Procedure, shortened: as §1

LOC_OS04G57630-cb004 = system: LOC_OS04G57630-cb004
Procedure, shortened: as §1

LOC_OS05G07850-cb002 = system: LOC_OS05G07850-cb002
Procedure, shortened: as §1

LOC_OS05G16824-cb004 = system: LOC_OS05G16824-cb004
Procedure, shortened: as §1

LOC_OS05G28520-cb001 = system: LOC_OS05G28520-cb001
Procedure, shortened: as §1

LOC_OS05G30820-cb001 = system: LOC_OS05G30820-cb001
Procedure, shortened: as §1

LOC_OS05G43570-cb004 = system: LOC_OS05G43570-cb004
Procedure, shortened: as §1

LOC_OS06G16330-cb003 = system: LOC_OS06G16330-cb003
Procedure, shortened: as §1

LOC_OS06G22820-cb001 = system: T3, LOC_OS06G22820-cb001
T3 sequence (whole entry): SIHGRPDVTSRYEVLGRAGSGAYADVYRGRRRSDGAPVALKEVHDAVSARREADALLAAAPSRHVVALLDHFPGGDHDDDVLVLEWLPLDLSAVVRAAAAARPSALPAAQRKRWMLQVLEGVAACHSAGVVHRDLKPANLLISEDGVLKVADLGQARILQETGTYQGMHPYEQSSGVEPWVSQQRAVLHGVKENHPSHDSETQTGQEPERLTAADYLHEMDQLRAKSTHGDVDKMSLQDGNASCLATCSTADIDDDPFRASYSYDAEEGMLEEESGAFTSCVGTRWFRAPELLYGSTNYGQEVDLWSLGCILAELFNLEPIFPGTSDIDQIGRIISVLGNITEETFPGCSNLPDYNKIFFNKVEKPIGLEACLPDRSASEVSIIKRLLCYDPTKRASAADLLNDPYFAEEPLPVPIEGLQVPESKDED
Procedure, shortened: as §1

LOC_OS07G06570-cb004 = system: LOC_OS07G06570-cb004
Procedure, shortened: as §1

LOC_OS07G07230-cb001 = system: LOC_OS07G07230-cb001
Procedure, shortened: as §1
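Also: purified Escherichia coli-expressed rice kinase domain construct.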

LOC_OS06G16330-cb003, sequence (as listed by the source): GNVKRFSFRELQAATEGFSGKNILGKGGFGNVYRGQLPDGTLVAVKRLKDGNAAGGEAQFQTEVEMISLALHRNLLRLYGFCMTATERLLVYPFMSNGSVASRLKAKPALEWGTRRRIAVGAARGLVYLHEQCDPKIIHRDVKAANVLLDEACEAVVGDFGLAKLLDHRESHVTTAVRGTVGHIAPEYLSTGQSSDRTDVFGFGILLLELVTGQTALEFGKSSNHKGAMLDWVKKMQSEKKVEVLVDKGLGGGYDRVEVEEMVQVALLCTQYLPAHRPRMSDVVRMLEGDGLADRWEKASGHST

Row | Structure (SMILES) | thermal shift delta Tm (LOC_OS02G45750-cb003) | thermal shift delta Tm (LOC_OS02G54510-cb004) | thermal shift delta Tm (LOC_OS03G04050-cb001) | thermal shift delta Tm (LOC_OS03G12390-cb001) | thermal shift delta Tm (LOC_OS03G27990-cb004) | thermal shift delta Tm (LOC_OS03G50450-cb001) | thermal shift delta Tm (LOC_OS03G50810-cb003) | thermal shift delta Tm (LOC_OS04G35114-cb001) | thermal shift delta Tm (LOC_OS04G38480-cb003) | thermal shift delta Tm (LOC_OS04G41100-cb001) | thermal shift delta Tm (LOC_OS04G57630-cb004) | thermal shift delta Tm (LOC_OS05G07850-cb002) | thermal shift delta Tm (LOC_OS05G16824-cb004) | thermal shift delta Tm (LOC_OS05G28520-cb001) | thermal shift delta Tm (LOC_OS05G30820-cb001) | thermal shift delta Tm (LOC_OS05G43570-cb004) | thermal shift delta Tm (LOC_OS06G16330-cb003) | thermal shift delta Tm (LOC_OS06G22820-cb001) | thermal shift delta Tm (LOC_OS07G06570-cb004) | thermal shift delta Tm (LOC_OS07G07230-cb001)
1 | Cc1cn(-c2cc(NC(=O)c3ccc(C)c(Nc4nccc(-c5cccnc5)n4)c3)cc(C(F)(F)F)c2)cn1 [Nilotinib (AMN-107)] | 0.19 °C | 0.17 °C | 0.37 °C | 0.05 °C | 0.02 °C | 0.23 °C | 0.16 °C | -0.37 °C | 0.3 °C | 0.57 °C | -0.2 °C | -0.28 °C | -8.56 °C | 0.53 °C | 0.44 °C | 0.26 °C | -0.09 °C | 0.72 °C | 0.96 °C | 0.47 °C
2 | COc1cc(OC)c(/C=C/S(=O)(=O)Cc2ccc(OC)c(NCC(=O)O)c2)c(OC)c1 | 0.52 °C | 0.14 °C | 0.35 °C | 0.36 °C | 0.04 °C | 0.44 °C | 0.25 °C | 0.47 °C | 1.33 °C | 0.67 °C | 0.06 °C | 0.2 °C | -0.41 °C | 0.21 °C | 0.62 °C | 0.71 °C | -0.1 °C | 0.75 °C | 0.87 °C | 0.29 °C
3 | CC(C)n1nc(-c2cc3cc(O)ccc3[nH]2)c2c(N)ncnc21 [Torkinib (PP242)] | 1.42 °C | 0.85 °C | 0.29 °C | 2.95 °C | 0.64 °C | 0.48 °C | 0.71 °C | 5.09 °C | 1.25 °C | 0.2 °C | 0.41 °C | 5.09 °C | -3.24 °C | 0.21 °C | 0.67 °C | 0.33 °C | 1.93 °C | 0.42 °C | 0.62 °C | 0.14 °C
4 | CC(C)N(CCC(=O)c1ccc2ccccc2c1)Cc1ccccc1 | -0.52 °C | -0.55 °C | 0.06 °C | -6.73 °C | -1 °C | 0.58 °C | -1.55 °C | -1.2 °C | 0.27 °C | 2.52 °C | 0.41 °C | 4.18 °C | -2.65 °C | -0.95 °C | -1.16 °C | -0.34 °C | -1.31 °C | -1.34 °C | 0.13 °C | 0.23 °C
5 | CN1CCN(c2ccc(OC(F)(F)F)c(Nc3ncc4c(n3)-c3c(c(C(N)=O)nn3CCO)CC4)c2)CC1 | 0.67 °C | -0.01 °C | 0.33 °C | 1.65 °C | -0.02 °C | -0.04 °C | 0.54 °C | 1.58 °C | -0.15 °C | 0.74 °C | 2.32 °C | 0.85 °C | -0.84 °C | 0.63 °C | 0.48 °C | 0.54 °C | 0.46 °C | 0.49 °C | 1.36 °C | 0.02 °C
6 | CN(C)CCOc1ccc(-c2nc(-c3ccncc3)c(-c3ccc4c(c3)CC/C4=N\O)[nH]2)cc1 | 0.22 °C | 0.08 °C | 0.13 °C | -0.23 °C | 0.06 °C | 0.04 °C | 0.55 °C | 0.33 °C | 0.74 °C | 0.3 °C | 0.24 °C | 1.09 °C | -2.35 °C | -0.03 °C | 0.65 °C | 0.64 °C | -0.3 °C | 0.47 °C | 0.49 °C | 0.18 °C
